The results in this text go back to PubChem BioAssay (NCATS).

Records with an inconclusive call do not appear. Active and inactive are the calls of the source. Unless noted, calls follow the shape of the dose curve; as a rule, active = well fitted curve in the direction sought with a large enough effect; inconclusive = small, poorly fitted or top-dose-only effect, or another doubt; inactive = no such curve, though single readings can be large; an effect the other way counts as inactive or inconclusive.

The nature of experiment [1]: qHTS for Inhibitors of Plasmodium falciparum (HB3) proliferation (AID 504318). Also: nearly all actives have a fitted effect of over 60% in size. Also: potency is read from the fitted curve at half-maximal effect. In a few lines:
(§1)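 Erythrocytes infected with P. falciparum line (0.3% parasitemia, 2.5% hematocrit final) incubated with compounds 72 h at 37 °C, 5% CO2; SYBR Green lysis buffer added, fluorescence read next day. Normalized to 0.29 uM artemisinin and DMSO.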

Experiment [2] can be described thus: qHTS for Inhibitors of Plasmodium falciparum (CP250) proliferation (AID 504320). Also: potency is read from the fitted curve at half-maximal effect. Summed up:
as §1

Experiment [3] concerns the target Atrial natriuretic peptide receptor 1 (Homo sapiens) (UniProt P16066). Description: Natriuretic polypeptide receptor (hNpr1) antagonism - Pilot CMLD screen (AID 1347052; calls by dose curve;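 also: HEK293 cells with hNpr1 stimulated by hNppA peptide at 0.1 nM; cGMP level read as GloSensor luciferase luminescence after agonist stimulation; series mostly up to about 9.2 µM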).

Atrial natriuretic peptide receptor 1 (Homo sapiens), sequence (P16066 whole entry, looked up): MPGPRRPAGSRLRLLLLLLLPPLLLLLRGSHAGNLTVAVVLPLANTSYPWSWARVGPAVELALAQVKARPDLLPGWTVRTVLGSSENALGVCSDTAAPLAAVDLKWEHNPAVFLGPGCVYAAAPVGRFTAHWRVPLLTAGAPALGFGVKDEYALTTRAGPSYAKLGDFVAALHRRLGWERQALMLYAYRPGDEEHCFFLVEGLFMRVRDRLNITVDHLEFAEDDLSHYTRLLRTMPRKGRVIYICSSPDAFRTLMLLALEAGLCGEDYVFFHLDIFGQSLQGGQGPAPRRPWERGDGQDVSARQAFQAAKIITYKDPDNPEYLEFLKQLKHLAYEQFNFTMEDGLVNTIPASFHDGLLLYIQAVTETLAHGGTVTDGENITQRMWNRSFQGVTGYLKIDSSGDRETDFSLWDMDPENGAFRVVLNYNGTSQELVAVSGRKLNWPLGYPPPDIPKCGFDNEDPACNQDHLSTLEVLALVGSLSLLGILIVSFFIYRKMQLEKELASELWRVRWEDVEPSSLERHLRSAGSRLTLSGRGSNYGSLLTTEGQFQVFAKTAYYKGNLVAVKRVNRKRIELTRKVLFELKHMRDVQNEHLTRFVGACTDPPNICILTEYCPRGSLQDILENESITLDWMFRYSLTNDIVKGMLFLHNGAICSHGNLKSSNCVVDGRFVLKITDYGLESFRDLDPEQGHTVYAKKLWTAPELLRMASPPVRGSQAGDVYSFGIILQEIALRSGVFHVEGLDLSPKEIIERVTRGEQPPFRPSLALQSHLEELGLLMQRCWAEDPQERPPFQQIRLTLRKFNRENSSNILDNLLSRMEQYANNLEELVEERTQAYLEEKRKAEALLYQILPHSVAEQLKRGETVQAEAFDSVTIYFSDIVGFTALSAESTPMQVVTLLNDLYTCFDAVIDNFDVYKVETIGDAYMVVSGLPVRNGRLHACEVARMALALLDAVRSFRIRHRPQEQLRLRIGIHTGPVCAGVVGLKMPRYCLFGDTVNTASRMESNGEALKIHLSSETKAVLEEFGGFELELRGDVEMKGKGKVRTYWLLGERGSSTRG

For the molecule `COC(=O)C1=C(C(=O)OC)[C@@H]2N(C)c3ccccc3[C@@]23C[C@@H](C(=O)OC)N(C(=O)NC2CCCC2)C3=N1`, the Potency entry in experiment [1], in experiment [2] and in experiment [3] was “inactive” in each case.

On to `C[C@]12C[C@@](C)(C=C1C=Cc1ccc(F)cc1)C(=O)C[C@H]2c1ccc(F)cc1`, for which the Potency in experiment [1] was 1690 nM (active). Moreover, the Potency entry in experiment [3] is “inactive”.

As for `CC1(C)CC(=O)C2=C(C1)O[C@@]1(c3ccsc3)Cc3cc(C#N)ccc3[C@H]2O1`, the Potency result in experiment [1], in experiment [2] and in experiment [3] was “inactive” throughout.

Take `C=C(C)C(=O)C=CC=Cc1ccccc1`: the Potency result in experiment [1], in experiment [2] and in experiment [3] was “inactive” in each case.

For `O=C1N(Cc2ccc(F)cc2)c2ccccc2[C@@]12O[C@H](COc1ccccc1)CC1CCCC12` (stereo partly specified), the Potency result in experiment [1], in experiment [2] and in experiment [3] was “inactive” in each case.

For the molecule `C=CCN1C(=O)CC[C@@]23C1=NC(C(=O)OC)=C(C(=O)OC)[C@@H]2N(C)c1ccccc13`, the Potency result in experiment [1], in experiment [2] and in experiment [3] was “inactive” in each case.

Regarding `COc1ccc(C(O)C2=CCCC2=O)cc1` (stereo unspecified), the Potency entry in experiment [1], in experiment [2] and in experiment [3] was “inactive” throughout.

For `COc1cc2c(cc1OC)[C@@H]1O[C@](CCCCN3C(=O)c4ccccc4C3=O)(C2)Oc2c1c(=O)oc1ccc(F)cc21`, the Potency result in experiment [2] and in experiment [3] was “inactive” throughout.

As for `O=C1N(Cc2ccccc2C(F)(F)F)c2ccccc2[C@@]12O[C@H](COc1ccccc1)CC1=C2CCC1`, the Potency entry in experiment [2] and in experiment [3] was “inactive” in each case.

On to `C[C@H]1Cc2c(COc3ccccc3)nc3c(c2CO1)CN(C(=O)c1cc(I)ccc1F)CC3`, for which the Potency result in experiment [2] and in experiment [3] was “inactive” in each case.

As to `C[C@@H]1C=CCC(=O)N[C@@H](c2cccc(Br)c2)[C@H](C)C=CCC(=O)N[C@@H]1c1cccc(Br)c1`, the Potency entry in experiment [2] and in experiment [3] was “inactive” throughout.

`C[C@H]1CC[C@H]2C(=O)N(Cc3ccccc3)C[C@@H](O)CN2[C@H]1c1ccc(Br)cc1`: the Potency entry in experiment [2] and in experiment [3] was “inactive” each time.

Take `CCN1C(=NCC(C)C)NC(c2cccc(F)c2)C(C(=O)OC)=C1C` (stereo unspecified): the Potency entry in experiment [2] and in experiment [3] was “inactive” throughout.

Consider `O=C1Nc2ccccc2[C@@]12O[C@H](COc1ccccc1)CC1=C2CCC1`, for which the Potency entry in experiment [2] and in experiment [3] was “inactive” in each case.

As to `COCCN1C(=O)C2=C(C1=O)C1N(C)c3ccccc3[C@@]13C[C@@H](CO)N(C(=O)c1ccc(Br)cc1)C3=N2` (stereo partly specified), the Potency entry in experiment [2] and in experiment [3] was “inactive” each time.

As to `CC1=CC[C@@H](COc2ccccc2)O[C@@]2(C1)C(=O)N(Cc1ccc(Br)cc1)c1ccccc12`, the Potency result in experiment [2] and in experiment [3] was “inactive” each time.

On to `Cc1ccc(C=CC2=C[C@]3(C)C[C@]2(C)[C@H](c2ccc(C)cc2)CC3=O)cc1`, for which the Potency result in experiment [2] and in experiment [3] was “inactive” throughout.

As to `COC(=O)CCC(=O)N1C2=NC3=C(C(=O)N(Cc4ccc5c(c4)OCO5)C3=O)C3N(C)c4ccccc4[C@]23C[C@H]1CO` (stereo partly specified), the Potency result in experiment [2] and in experiment [3] was “inactive” each time.

Take `COC1=C[C@H](C(=O)N[C@H]2CCCC[C@H]2NC(C)=O)[C@@]2(C)Cc3ccccc3[C@@H]2CC1=O`: the Potency result in experiment [2] and in experiment [3] was “inactive” each time.

For `COc1ccc([C@]23Cc4ccccc4[C@H](O2)C2=C(CCCC2=O)O3)cc1`, the Potency entry in experiment [2] and in experiment [3] was “inactive” throughout.

On to `C#CCN1C(=O)[C@]2(OC[C@@H]3Cc4ccccc4[C@@H]3C=C2C)c2ccccc21`, for which the Potency result in experiment [2] and in experiment [3] was “inactive” in each case.

Take `COC(=O)N1C2CC(=O)O[C@H]3c4cc5c(cc4[C@]1(C)[C@@]3(Br)c1ccccc12)OCO5`: in experiment [2], the Potency is 1510 nM (active). Besides, the Potency entry in experiment [3] is “inactive”.

As for `COC(=O)CC=C[C@@H](C)[C@H](NC(=O)OCC(Cl)(Cl)Cl)c1ccc(-c2ccccc2)cc1`, the Potency entry in experiment [2] and in experiment [3] was “inactive” each time.

Consider `CCOC(=O)CN1C(=O)[C@]2(OC[C@@H]3Cc4ccccc4[C@H]3C=C2C)c2ccccc21`, for which the Potency entry in experiment [2] and in experiment [3] was “inactive” throughout.

Take `CCCC[C@]12Cc3cc(C#N)ccc3[C@H](O1)c1c(cc(-c3ccccc3)oc1=O)O2`: the Potency entry in experiment [2] and in experiment [3] was “inactive” each time.

As to `Fc1ccccc1-c1nc(-c2ccccc2)oc1NCc1ccccc1`, the Potency entry in experiment [2] and in experiment [3] was “inactive” in each case.

For the molecule `Cc1cc2c(c(=O)n1Cc1ccccc1)[C@H]1O[C@](c3ccsc3)(Cc3cc(C#N)ccc31)O2`, the Potency result in experiment [2] and in experiment [3] was “inactive” each time.

As for `COc1ccc([C@]23Cc4ccccc4[C@H](O2)C2=C(CC(C)(C)CC2=O)O3)cc1`, the Potency result in experiment [2] and in experiment [3] was “inactive” throughout.

On to `O=C(N[C@H](c1ccccc1)C1CCCC=C1c1ccccc1)C(F)(F)F` (stereo partly specified), for which the Potency entry in experiment [2] and in experiment [3] was “inactive” in each case.

As for `C=CCN1c2ccccc2[C@]23CCC(=O)N(Cc4cc(OC)c(OC)c(OC)c4)C2=NC(C(=O)OC)=C(C(=O)OC)[C@H]13`, the Potency entry in experiment [2] and in experiment [3] was “inactive” throughout.

With `C[C@H]1C[C@@H](C)O[C@@]2(C1)C(=O)N(Cc1ccccc1C(F)(F)F)c1ccccc12`, the Potency result in experiment [2] and in experiment [3] was “inactive” in each case.

Take `CC(CCN1CCc2nc(-c3ccccc3)c(-c3ccccc3)cc2C1)=NO[C@H](C)CN1CCCCc2nc(C)c(C)cc21`: the Potency entry in experiment [2] and in experiment [3] was “inactive” each time.

Consider `COC(=O)c1ccc(CN2C(=O)[C@@]3(CC(C)=C[C@@H](COc4ccccc4)O3)c3ccccc32)cc1`, for which the Potency result in experiment [2] and in experiment [3] was “inactive” in each case.

Consider `CC(=O)OC[C@H]1O[C@H](CCON=C(C)CCN2CCc3nc(-c4ccccc4)c(-c4ccccc4)cc3C2)C=C[C@H]1OC(C)=O`, for which the Potency result in experiment [2] and in experiment [3] was “inactive” each time.

For the molecule `N#Cc1ccc2c(c1)C[C@]1(c3ccsc3)Oc3c(c(=O)oc4ccc(F)cc34)[C@@H]2O1`, the Potency result in experiment [2] and in experiment [3] was “inactive” each time.

`COc1cccc([C@@H]2Oc3ccc(Br)cc3C[C@@H]2OC(=O)Nc2cc(OC)c(OC)c(OC)c2)c1`: the Potency entry in experiment [2] and in experiment [3] was “inactive” in each case.

`C[C@H]1CC[C@H]2C(=O)N(Cc3cccc([N+](=O)[O-])c3)C[C@H](O)CN2[C@H]1c1cccc(Br)c1`: the Potency result in experiment [2] and in experiment [3] was “inactive” in each case.

With `C[C@]12C[C@@](C)(C=C1C=Cc1ccccc1)C(=O)C[C@H]2c1ccccc1`, the Potency entry in experiment [2] and in experiment [3] was “inactive” each time.

Regarding `O=C1N(CC2CC2)c2cccc(Br)c2[C@@]12O[C@H](COc1ccccc1)CC1=CCCC12` (stereo partly specified), the Potency result in experiment [2] and in experiment [3] was “inactive” throughout.

For the molecule `C[C@@H]1CC[C@H]2C(=O)N(CC3CCCCC3)C[C@H](O)CN2[C@@H]1c1ccc(Br)cc1`, the Potency result in experiment [2] and in experiment [3] was “inactive” each time.

For `O=C1N(Cc2ccc(Br)cc2)c2cccc(Br)c2[C@@]12O[C@H](COc1ccccc1)CC1=CCCC12` (stereo partly specified), the Potency result in experiment [2] and in experiment [3] was “inactive” each time.

On to `C[C@@H]1CC[C@H]2C(=O)O[C@@H](COc3ccc(C(C)(C)C)cc3)CN2[C@@H]1c1ccc(Br)cc1`, for which the Potency in experiment [2] was 1510 nM (active). The Potency result in experiment [3] was “inactive”.

With `COc1cc2c(cc1OC)[C@@H]1O[C@](c3ccsc3)(C2)OC2=C1C(=O)CC(C)(C)C2`, the Potency entry in experiment [2] and in experiment [3] was “inactive” in each case.

For `CC1=C[C@H]2c3ccccc3C[C@H]2CO[C@]12C(=O)N(Cc1ccc(Br)cc1)c1ccccc12`, the Potency entry in experiment [2] and in experiment [3] was “inactive” throughout.

In the case of `COC(=O)C1=C(C)N(Cc2ccccc2)C(=NCC(C)C)NC1c1ccc(Br)cc1` (stereo unspecified), the Potency result in experiment [2] and in experiment [3] was “inactive” in each case.
